Active and inactive are the calls of the source.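 Rule for the calls: active = calcium signal rise above buffer-control mean plus 5 SD in both duplicates, and also a hit in the primary screen; inactive = the rest.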

This assay has as its target Short transient receptor potential channel 4 (Mus musculus) (UniProt Q9QUQ5). In words: calcium flux activators in TRPC4/5HT1a cells, counter-screen for TRPC4 activator project, cell-based, second counter screen, HEK293 TRPC4/5HT1a, Fluo-4 (AID 434977).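 For activation: plate controls were assay buffer for no effect and maximal serotonin response for full effect.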 Conditions: Fluo-4 calcium flux, at 10 µM; active compounds read high.
For `COc1ccc(C(CCNCc2ccc(N(C)C)cc2)c2ccccc2)cc1` (stereo not given), the activation is 26.5% (active).
On the same count and under the same terms, as for `COc1ccc(C(=O)NNC(=S)NC(=O)c2cccs2)cc1`, the figure is 42.7% (active); as for `Cc1cccc(C(=O)NC(=S)NNC(=O)Cc2ccccc2)c1`, 133% (active).
As for `COc1ccc(CC(=O)NCC(c2ccc(OC)cc2)N(C)C)cc1` (stereo not given), the result was inactive.
As for `COc1cccc(C(=O)NC2CCCN(C3Cc4ccccc4C3)C2)c1OC` (stereo not given), the activation was 82.8% (active).
Take `NC(=O)C1CCCN(CCc2ccccc2)C1` (stereo not given): the activation was 74.3% (active).
For `CNC[C@H](Cc1ccccc1)NC[C@@H](Cc1cccc2ccccc12)NCCc1ccc(C)cc1`, the activation is 68.3% (active).
On the same count and under the same terms, as for `O=C(CC1C(=O)NCCN1Cc1cccc(Oc2ccccc2)c1)NCCc1ccccn1` (stereo not given), the figure is 42.3% (active); as for `COc1ccccc1/C=C/CN1CCCC(CCC(=O)NCc2ccccc2F)C1` (stereo not given), 32.5% (active).
The same measure, in the same setting: as for `C=CCn1c(/N=C/c2ccc(N(C)C)cc2)nc2ccccc21`, the figure is 44.6% (active).
Same read-out and setting: to `Cc1oc(-c2ccccc2Cl)nc1CS(=O)CC(=O)NCCCN1CC(C)CC(C)C1` (stereo not given) belongs 20.1% (active).
Regarding `COc1ccc(CN2CCC(N(CCc3ccccc3)Cc3ccccc3)CC2)c(OC)c1`, the outcome was inactive.
For `O=C(NC(=S)NNC(=O)c1ccccc1[N+](=O)[O-])c1ccc(Br)cc1`, the result was inactive.
Turning to `O=C(NC1CCN(Cc2ccccc2)CC1)C12CC3CC(CC(C3)C1)C2`, the activation was 61.6% (active).
Regarding `CCCN1CCN(C(=O)Cn2c(=O)oc3cc(S(=O)(=O)NCc4ccccc4)ccc32)CC1`, the activation is 26.3% (active).
As for `Cn1c2ccccc2c(=O)c2c(=O)n(C3CCCCC3)c(-c3ccco3)nc21`, the result was inactive.
With `OCCC1CN(Cc2ccccc2-c2ccco2)CCN1Cc1ccccc1` (stereo not given), the activation was 17.2% (active).
On to `CCN1CCCC1CNS(=O)(=O)c1c(C)cc(C)cc1C` (stereo not given), for which the activation was 20.3% (active).
The same measure, in the same setting: as for `Cc1ccc(OCC(=O)N(C)CCc2ccccn2)cc1`, the figure is 45.5% (active).
On to `CC(C)n1cnc2c(N(C)c3ccccc3)nc(N(CCN(C)C)Cc3ccccc3)nc21`, for which the outcome was inactive.
As for `CCC(=O)N1CCc2cc(Br)cc(S(=O)(=O)NCCCN(CC)Cc3ccccc3)c21`, the activation is 55.5% (active).
Consider `NCCCNC(=O)c1cc2ccccc2[nH]1`, for which the activation was 6.83% (active).
On to `CN(C)C(CNC(=O)Nc1cccc(Cl)c1)c1cccnc1` (stereo not given), for which the outcome was inactive.
For the molecule `CN(C)C(CNC(=O)CCS(=O)(=O)c1ccccc1)c1ccccc1` (stereo not given), the result was inactive.
Still for that read-out and setting: to `COc1c2c(cc3c1C(CC(O)Cc1ccccc1)N(C)CC3)OCO2` (stereo not given) belongs “inactive”; to `CC1CN(C)C(C)c2c1oc1ccc(N)cc21` (stereo not given), “inactive”.
On the same count and under the same terms, as for `CN(C)c1ccc(C(CNC(=O)Cc2cccc3ccccc23)N(C)C)cc1` (stereo not given), the entry is “inactive”.
On to `Cc1cc(C)cc(NC(=S)N2CCN(c3ncc(C(F)(F)F)cc3Cl)CC2)c1`, for which the activation was 49.6% (active).
`COC(=O)C1CCN(Cc2cn(-c3ccccc3)nc2-c2ccc3c(c2)OCO3)CC1`: the result was inactive.
As to `Cc1cccc(OCCOCCN2CCNCC2)c1C`, the activation was 65.6% (active).
For `O=C1/C(=C\c2cc([N+](=O)[O-])ccc2O)SC(=S)N1Cc1ccc(Cl)cc1`, the activation is 147% (active).
Same read-out and setting: as for `CCn1c(N2CCN(S(=O)(=O)CC)CC2)nc2ccccc21`, the figure is 19.2% (active).
The same measure, in the same setting: as for `COc1ccc(CSCCN)cc1Cl`, the figure is 27.1% (active).
For `O=C1S/C(=C\c2ccc(N3CCOCC3)o2)C(=O)N1Cc1c(F)cccc1Cl`, the outcome was inactive.
Still for that read-out and setting: as for `CC(C)(C)[C@H]1C=C(C(=O)NCc2ccccc2)O[C@@H](OCc2ccc(CO)cc2)C1`, the entry is “inactive”.
As for `Nc1c(C(=O)c2ccccc2)sc2nsc(SCCN3CCCC3)c12`, the activation was 93% (active).
Still for that read-out and setting: as for `O=C(CC(=O)c1c(F)cccc1Cl)c1ccccc1O`, the figure is 98.7% (active).
As to `Cc1ccccc1Cn1c(CN2CCc3ccccc3C2)nc2c1c(=O)n(C)c(=O)n2C`, the outcome was inactive.
As for `Cc1csc2c(N3CCN(C(=O)Nc4ccc(OC(F)(F)F)cc4)CC3)ncnc12`, the activation is 43.3% (active).
Same read-out and setting: as for `O=S(=O)(NCCc1csc(-c2ccccc2)n1)c1cccnc1`, the figure is 26.7% (active).

(Values after PubChem BioAssay.)
